21 compounds from PubChem BioAssay can be followed below.

Test [1] can be described thus: antimalarial activity against Dd2 strain (AID 2302;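 active means growth inhibition above 50% at the single 2 µM test dose, taken to imply half-maximal potency below 2 µM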;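 further: 0% = DMSO untreated growth and 100% = chloroquine plus artemisinin killed control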). The note with it: P. falciparum Dd2 in RBCs, LDH growth readout, 72 h; at 2 µM; hits give high values.
Test [2] is described as follows: human hepatoma cell viability loss – ATP luminescence, cytotoxicity control for P. falciparum antimalarial project, primary screen (AID 2303;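 active means inhibition above 50%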;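 further: 0% = DMSO wells and 100% = digitonin-killed cells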). The settings on record: HepG2 viability, 24-48 h, at 10 µM, hits give high values.
The target in test [3] is L-lactate dehydrogenase (Plasmodium falciparum (isolate CDC / Honduras)) (UniProt Q27743). As to the kind of experiment: PfLDH activity inhibition – cell lysate, 3D7 strain, counter-screen for P. falciparum growth inhibition project (AID 2304).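 Further: 0% = vehicle and 100% = reference inhibitor.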 The settings on record: P. falciparum 3D7 crude extract, LDH APAD/NBT absorbance; at 2 µM; hits give high values. A general note: The purpose of a counterscreen is to sort out artefacts and off-target activity.

Test [4] can be described thus: inhibition of 3D7 malaria parasite growth – strain 3D7 (AID 2306).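 Further: 0% = DMSO wells and 100% = chloroquine plus artemisinin control wells.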 The note with it: P. falciparum 3D7 erythrocytic growth, LDH absorbance, 72 h; at 2 µM; hits give high values.
Test [5] concerns the target Calcium-dependent protein kinase 1 (Plasmodium falciparum (isolate 3D7)) (UniProt P62344). As to the kind of experiment: PfCDPK1 kinase inhibitors, biochemical, TCAMS library (AID 1159585; cut-off not given, nearly all actives have IC50 up to about 0.98 µM;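 further: inhibitors leave more ATP so luminescence rises with inhibition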). The settings on record: recombinant PfCDPK1, Kinase-Glo ATP depletion luminescence. On the technique in general: In Kinase-Glo more light means more ATP remaining.
Test [6] has as its target Plasmodium falciparum protein kinase 6 (PK6, PF3D7_1337100) (UniProt Q8IDW1). As to the kind of experiment: PfPK6 kinase inhibitors, biochemical, TCAMS library (AID 1159586). The settings on record: recombinant PfPK6, Kinase-Glo ATP depletion luminescence.
The target of test [7] is Protein kinase 7 (PK7), Plasmodium falciparum 3D7 (PF3D7_0213400) (UniProt Q7YTF7). As to the kind of experiment: inhibition of Plasmodium PK7 catalytic activity – biochemical, TCAMS antimalarial set, Kinase-Glo luminescence (AID 1159587). The settings on record: recombinant PfPK7, Kinase-Glo ATP depletion luminescence.
For test [8], the target named is Calcium-dependent protein kinase 4 (Plasmodium falciparum (isolate 3D7)) (UniProt Q8IBS5). Nature of the test: PfCDPK4 kinase inhibitors, biochemical, TCAMS library (AID 1159588; cut-off not given, nearly all actives have IC50 up to about 0.91 µM). The note with it: recombinant PfCDPK4, Kinase-Glo ATP depletion luminescence.

Values without a mark were called inactive. For part of these data: Potency and affinity values are given separately. Active and inactive are the calls of the source. Unless noted, how the calls were made is not given here.

Protein kinase 7 (PK7), Plasmodium falciparum 3D7 (PF3D7_0213400), sequence (Q7YTF7 1-343): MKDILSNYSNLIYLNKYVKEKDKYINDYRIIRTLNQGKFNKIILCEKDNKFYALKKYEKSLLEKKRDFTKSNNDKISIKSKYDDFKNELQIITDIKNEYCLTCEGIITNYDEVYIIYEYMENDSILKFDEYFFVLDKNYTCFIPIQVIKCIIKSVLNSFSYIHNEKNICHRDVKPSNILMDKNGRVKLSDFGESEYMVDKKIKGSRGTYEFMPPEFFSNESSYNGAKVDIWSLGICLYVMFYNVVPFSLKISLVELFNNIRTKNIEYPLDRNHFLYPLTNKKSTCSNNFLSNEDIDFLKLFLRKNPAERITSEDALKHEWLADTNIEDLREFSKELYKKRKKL
Calcium-dependent protein kinase 4 (Plasmodium falciparum (isolate 3D7)), sequence (Q8IBS5 whole entry, looked up): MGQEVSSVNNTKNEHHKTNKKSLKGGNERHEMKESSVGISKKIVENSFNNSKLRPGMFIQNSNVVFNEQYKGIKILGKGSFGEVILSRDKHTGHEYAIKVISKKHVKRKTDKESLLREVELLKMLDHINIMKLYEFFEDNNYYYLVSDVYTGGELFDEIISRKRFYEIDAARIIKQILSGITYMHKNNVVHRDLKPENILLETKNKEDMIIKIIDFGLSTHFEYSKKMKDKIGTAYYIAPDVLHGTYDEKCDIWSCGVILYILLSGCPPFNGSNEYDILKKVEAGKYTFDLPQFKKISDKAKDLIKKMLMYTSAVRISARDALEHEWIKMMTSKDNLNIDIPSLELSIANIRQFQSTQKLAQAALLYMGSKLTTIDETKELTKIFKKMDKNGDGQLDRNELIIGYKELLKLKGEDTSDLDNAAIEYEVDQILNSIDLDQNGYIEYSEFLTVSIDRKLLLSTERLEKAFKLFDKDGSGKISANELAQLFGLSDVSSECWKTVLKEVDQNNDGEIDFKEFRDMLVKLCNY
Plasmodium falciparum protein kinase 6 (PK6, PF3D7_1337100), sequence (Q8IDW1 1-305): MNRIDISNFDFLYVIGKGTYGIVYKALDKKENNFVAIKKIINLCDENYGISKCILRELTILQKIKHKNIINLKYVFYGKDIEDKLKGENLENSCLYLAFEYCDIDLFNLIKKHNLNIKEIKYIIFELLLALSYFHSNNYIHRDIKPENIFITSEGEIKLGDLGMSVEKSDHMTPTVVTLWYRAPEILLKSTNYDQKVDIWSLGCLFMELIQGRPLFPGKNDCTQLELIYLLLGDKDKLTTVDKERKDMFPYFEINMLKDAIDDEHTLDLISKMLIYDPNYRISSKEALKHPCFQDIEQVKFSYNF
Calcium-dependent protein kinase 1 (Plasmodium falciparum (isolate 3D7)), sequence (P62344 whole entry, looked up): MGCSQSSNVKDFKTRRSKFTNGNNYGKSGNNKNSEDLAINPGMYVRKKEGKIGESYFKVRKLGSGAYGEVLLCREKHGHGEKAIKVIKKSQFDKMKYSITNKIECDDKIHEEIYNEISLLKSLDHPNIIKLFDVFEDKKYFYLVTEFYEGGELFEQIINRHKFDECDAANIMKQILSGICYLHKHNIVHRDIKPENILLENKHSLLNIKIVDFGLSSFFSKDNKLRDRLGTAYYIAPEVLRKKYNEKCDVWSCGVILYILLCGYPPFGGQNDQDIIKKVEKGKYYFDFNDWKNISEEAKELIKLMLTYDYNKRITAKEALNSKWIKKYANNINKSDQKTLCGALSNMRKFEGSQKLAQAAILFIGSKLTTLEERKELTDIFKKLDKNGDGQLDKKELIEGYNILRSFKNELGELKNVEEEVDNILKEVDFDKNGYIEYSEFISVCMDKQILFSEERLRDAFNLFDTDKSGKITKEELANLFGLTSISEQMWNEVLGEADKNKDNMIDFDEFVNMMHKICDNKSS
L-lactate dehydrogenase (Plasmodium falciparum (isolate CDC / Honduras)), sequence (Q27743 whole entry, looked up): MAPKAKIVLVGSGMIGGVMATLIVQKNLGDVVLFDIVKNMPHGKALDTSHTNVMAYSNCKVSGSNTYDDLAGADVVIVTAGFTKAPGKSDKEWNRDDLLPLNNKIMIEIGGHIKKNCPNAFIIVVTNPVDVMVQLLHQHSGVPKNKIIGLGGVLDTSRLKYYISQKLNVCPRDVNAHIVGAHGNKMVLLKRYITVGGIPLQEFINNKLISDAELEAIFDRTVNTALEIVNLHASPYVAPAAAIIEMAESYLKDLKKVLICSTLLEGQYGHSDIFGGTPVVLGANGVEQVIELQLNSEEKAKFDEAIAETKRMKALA

For `CN(C)c1ccc(CN2CCC(CNC(=O)c3cc(-c4ccccc4Cl)cs3)C2)cc1` (stereo not drawn), the growth inhibition in test [1] was 5%; in test [4], 91% (active). Besides, the inhibition – broadly, the change of the read-out against control, counted positive when it falls – in test [2] was 29%; in test [3] it was -3%. The result in test [5], in test [6], in test [7] and in test [8] was inactive.

`CN1CCN(CCCCCNc2c3ccccc3nc3ccccc23)CC1`: the figures for the growth inhibition in test [1] and in test [4] were -8% and 99% (active), respectively. In addition, the inhibition is 57% (active) in test [2] and 5% in test [3]. The outcome in test [5], in test [6], in test [7] and in test [8] was inactive.

On to `O=C(Cc1cnc[nH]1)Nc1ccc(-c2ccc(-c3nc4ccccc4[nH]3)s2)cc1`, for which the growth inhibition was 34% in test [1] and 90% (active) in test [4]. Also, the inhibition is 44% in test [2] and 1% in test [3]. The result in test [5], in test [6], in test [7] and in test [8] was inactive.

Take `Cc1cc(=O)c(-c2ccc(Oc3ccc(C(F)(F)F)cc3)cc2)c(C)n1O`: the results for the growth inhibition in test [1] and in test [4] were 78% (active) and 94% (active), respectively. The inhibition in test [2] was 18%; in test [3], 0%. In addition, the result in test [5], in test [6], in test [7] and in test [8] was inactive.

Regarding `O=C(NC1CCCC1)c1ccc(N2CCC(NCc3cccc(C(F)(F)F)c3)CC2)cc1`, the results for the growth inhibition in test [1] and in test [4] were 75% (active) and 87% (active), respectively. The figures for the inhibition in test [2] and in test [3] were 11% and 1%, respectively. Moreover, the result in test [5], in test [6], in test [7] and in test [8] was inactive.

On to `CC(=O)c1ccc(NC(=O)Nc2ccc3nccc(N4CCN(C)CC4)c3c2)cc1`, for which the results for the growth inhibition in test [1] and in test [4] were 93% (active) and 101% (active), respectively. Further, the inhibition in test [2] is 2%; in test [3], -1%. For the same compound, the result in test [5], in test [6], in test [7] and in test [8] was inactive.

As for `Cc1cccc2[nH]c(-c3cccc(-c4cccc(NC(=O)c5cnc[nH]5)c4)c3)nc12`, the growth inhibition in test [1] was 91% (active); in test [4] it was 100% (active). Besides, the inhibition in test [2] is 2%; in test [3] it was 0%. For the same compound, the outcome in test [5], in test [6], in test [7] and in test [8] was inactive.

For `C[C@H](NC(=O)c1c(OC2CN(C(c3ccccc3)c3ccccc3)C2)c(-c2ccccc2)nc2ccccc12)C1CCCCC1`, the figures for the growth inhibition in test [1] and in test [4] were 74% (active) and 92% (active), respectively. Also, the figures for the inhibition in test [2] and in test [3] were 0% and 2%, respectively. For the same compound, the outcome in test [5], in test [6], in test [7] and in test [8] was inactive.

In the case of `O=C(/C=C/c1ccc(Cl)c(Cl)c1)NCCCCCN1CCC(NC(=O)Nc2ccc(Cl)c(Cl)c2)CC1`, the growth inhibition is 1% in test [1] and 102% (active) in test [4]. Further, the inhibition in test [2] is 23%; in test [3] it was 0%. The result in test [5], in test [6], in test [7] and in test [8] was inactive.

Regarding `CCc1ccc(O)c(-c2cc(C(=O)Nc3cccnc3)[nH]n2)c1`, the values for the growth inhibition in test [1] and in test [4] were 99% (active) and 98% (active), respectively. Also, the inhibition in test [2] is -4%; in test [3], -7%. Besides, the outcome in test [5], in test [6], in test [7] and in test [8] was inactive.

Consider `COc1ccc(CCNc2nc(N)c3cc(OC)c(OC)cc3n2)cc1`, for which the values for the growth inhibition in test [1] and in test [4] were 1% and 100% (active), respectively. The inhibition in test [2] was 16%; in test [3], -1%. Also, the result in test [5], in test [6], in test [7] and in test [8] was inactive.

As for `O=C(Nc1ccccc1)N(Cc1cccc(-c2cccc(CNCCc3ccccc3)c2)c1)C1CCN(Cc2ccccc2)CC1`, the growth inhibition is 87% (active) in test [1] and 100% (active) in test [4]. The inhibition is 100% (active) in test [2] and 1% in test [3]. Besides, the result in test [5], in test [6], in test [7] and in test [8] was inactive.

Consider `COCCSc1nc2scc(C)c2c(=O)n1Cc1cccc(OC)c1`, for which the growth inhibition was 33% in test [1] and 92% (active) in test [4]. For the same compound, the inhibition in test [2] was 0%; in test [3], -8%. Further, the outcome in test [5], in test [6], in test [7] and in test [8] was inactive.

For `CC(C)(CN1CCCC1)CN(Cc1ccc(-c2ccc(C(F)(F)F)cc2)cc1)C(=O)Cn1c(CCc2cccc(F)c2F)nc(=O)c2ccccc21`, the growth inhibition was 64% (active) in test [1] and 97% (active) in test [4]. Also, the inhibition in test [2] was 57% (active); in test [3] it was -3%. Besides, the outcome in test [5], in test [6], in test [7] and in test [8] was inactive.

`CC1(C)C[C@@H]2C[C@@](C)(CN2C(=O)c2cc(C(C)(C)C)nn2Cc2ccccc2)C1`: the values for the growth inhibition in test [1] and in test [4] were 77% (active) and 86% (active), respectively. For the same compound, the inhibition in test [2] was -3%; in test [3], 0%. In addition, the result in test [5], in test [6], in test [7] and in test [8] was inactive.

With `COc1ccc(OC(C)CNC(=O)c2cc([N+](=O)[O-])ccc2-c2ccc(OC)cc2)cc1` (stereo not drawn), the growth inhibition in test [1] is 44%; in test [4] it was 92% (active). For the same compound, the inhibition was 18% in test [2] and 3% in test [3]. Also, the outcome in test [5], in test [6], in test [7] and in test [8] was inactive.

For `COc1ccc2nccc([C@@H](O)CN3CCC(NCc4nc5ccc(F)cc5[nH]4)CC3)c2c1`, the growth inhibition in test [1] is 4%; in test [4], 100% (active). Moreover, the figures for the inhibition in test [2] and in test [3] were 20% and -2%, respectively. Also, the outcome in test [5], in test [6], in test [7] and in test [8] was inactive.

For `COc1cccc(Nc2nccc(NCC(O)c3cccc(C(F)(F)F)c3)n2)c1` (stereo not drawn), the growth inhibition in test [1] was 27%; in test [4], 96% (active). For the same compound, the inhibition in test [2] is 6%; in test [3], -4%. Besides, the outcome in test [5], in test [6], in test [7] and in test [8] was inactive.

As to `COCCN(C(=O)Cc1cccs1)C(C(=O)NCc1ccc(OC)cc1)c1ccc(C(C)C)cc1` (stereo not drawn), the growth inhibition in test [1] is 59% (active); in test [4] it was 96% (active). In addition, the inhibition was -13% in test [2] and 4% in test [3]. Besides, the result in test [5], in test [6], in test [7] and in test [8] was inactive.

For the compound `CCCCCc1ccc(NC(=O)Nc2ccc(Cn3ncc(N4CCCNCC4)c(Cl)c3=O)cc2)cc1`, the growth inhibition was 23% in test [1] and 87% (active) in test [4]. The inhibition in test [2] was 15%; in test [3], 3%. For the same compound, the outcome in test [5], in test [6], in test [7] and in test [8] was inactive.

As for `COc1cccc2c1CCN(CCN1CCC(CNC(=O)c3ccc(-c4ccc(C#N)cc4)cc3)CC1)C2`, the figures for the growth inhibition in test [1] and in test [4] were 98% (active) and 99% (active), respectively. Moreover, the inhibition in test [2] is 57% (active); in test [3], 6%. The result in test [5], in test [6], in test [7] and in test [8] was inactive.
